Our source for the composite z-score and z-score values is PubChem BioAssay.

Assay [1] has as its system Plasmodium falciparum Sir2 (PF13_0152, Sir2A). Nature of the assay: pfSir2 binders on small-molecule microarrays, primary screen, biochemical, small-molecule microarray, 635 nm fluorescence (AID 1098).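 Also: score merges spot fluorescence intensity with its signal-to-noise ratio.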 As to conditions: small-molecule microarray binding, fluorescence 635 nm; higher = more signal.
A short description of assay [2]: small-molecule microarray binders of probe aDKK1, primary screen, biochemical, biotinylated probe, 635/667 nm fluorescence (AID 1099).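 Also: score merges 667nm spot fluorescence with signal to noise across triplicate slides.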 As to conditions: higher = more signal.
Assay [3] can be described thus: small-molecule microarray binders of probe aCHRDL2, primary screen, biochemical, biotinylated probe, 635/667 nm fluorescence (AID 1100). The following applies: higher = more signal.
Assay [4] can be described thus: splicing luciferase reporter signal modulators, primary screen, spliceosome inhibition project, cell-based, HEK293, splice +/- reporter (AID 1101).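 Also: HEK293 cells carrying a splicing-competent luciferase reporter gene; test concentration not given here.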 As to conditions: luminescence, 24 h, higher = more signal, called active from +8 up or from −8 down.
For assay [5], the target named is Fibroblast growth factor 10 (Homo sapiens) (UniProt O15520). Nature of the assay: FGF10 binders on small-molecule microarrays, primary screen, biochemical, small-molecule microarray, 635 nm fluorescence (AID 1102). As to conditions: FGF10 binding, fluorescence 635 nm, higher = more signal.
Fibroblast growth factor 10 (Homo sapiens), sequence (O15520 whole entry, looked up): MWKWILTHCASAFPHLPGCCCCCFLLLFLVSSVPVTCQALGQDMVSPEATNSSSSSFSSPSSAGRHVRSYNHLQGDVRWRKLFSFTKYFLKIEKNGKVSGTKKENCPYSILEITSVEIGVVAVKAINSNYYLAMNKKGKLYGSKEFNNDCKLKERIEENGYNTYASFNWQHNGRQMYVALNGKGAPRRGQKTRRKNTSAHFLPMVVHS
Assay [6] has as its system glycogen synthase kinase-3 (GSK3A per assay name; protocol says GSK3B). Nature of the assay: GSK3 binders on small-molecule microarrays, primary screen, biochemical, small-molecule microarray, 635 nm fluorescence, GSK3A (AID 1103). Also: the record names both GSK3A and GSK3B. The following applies: small-molecule microarray binding, fluorescence 635 nm; higher = more signal.
The target in assay [7] is Epidermal growth factor receptor (Homo sapiens) (UniProt P00533). Nature of the assay: EGFR binders on small-molecule microarrays, primary screen, biochemical, small-molecule microarray, 635 nm fluorescence (AID 1104).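 Also: score merges 667 nm emission intensity with spot signal to noise over triplicate slides.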 As to conditions: EGFR binding, higher = more signal.
Epidermal growth factor receptor (Homo sapiens), sequence (P00533 whole entry, looked up): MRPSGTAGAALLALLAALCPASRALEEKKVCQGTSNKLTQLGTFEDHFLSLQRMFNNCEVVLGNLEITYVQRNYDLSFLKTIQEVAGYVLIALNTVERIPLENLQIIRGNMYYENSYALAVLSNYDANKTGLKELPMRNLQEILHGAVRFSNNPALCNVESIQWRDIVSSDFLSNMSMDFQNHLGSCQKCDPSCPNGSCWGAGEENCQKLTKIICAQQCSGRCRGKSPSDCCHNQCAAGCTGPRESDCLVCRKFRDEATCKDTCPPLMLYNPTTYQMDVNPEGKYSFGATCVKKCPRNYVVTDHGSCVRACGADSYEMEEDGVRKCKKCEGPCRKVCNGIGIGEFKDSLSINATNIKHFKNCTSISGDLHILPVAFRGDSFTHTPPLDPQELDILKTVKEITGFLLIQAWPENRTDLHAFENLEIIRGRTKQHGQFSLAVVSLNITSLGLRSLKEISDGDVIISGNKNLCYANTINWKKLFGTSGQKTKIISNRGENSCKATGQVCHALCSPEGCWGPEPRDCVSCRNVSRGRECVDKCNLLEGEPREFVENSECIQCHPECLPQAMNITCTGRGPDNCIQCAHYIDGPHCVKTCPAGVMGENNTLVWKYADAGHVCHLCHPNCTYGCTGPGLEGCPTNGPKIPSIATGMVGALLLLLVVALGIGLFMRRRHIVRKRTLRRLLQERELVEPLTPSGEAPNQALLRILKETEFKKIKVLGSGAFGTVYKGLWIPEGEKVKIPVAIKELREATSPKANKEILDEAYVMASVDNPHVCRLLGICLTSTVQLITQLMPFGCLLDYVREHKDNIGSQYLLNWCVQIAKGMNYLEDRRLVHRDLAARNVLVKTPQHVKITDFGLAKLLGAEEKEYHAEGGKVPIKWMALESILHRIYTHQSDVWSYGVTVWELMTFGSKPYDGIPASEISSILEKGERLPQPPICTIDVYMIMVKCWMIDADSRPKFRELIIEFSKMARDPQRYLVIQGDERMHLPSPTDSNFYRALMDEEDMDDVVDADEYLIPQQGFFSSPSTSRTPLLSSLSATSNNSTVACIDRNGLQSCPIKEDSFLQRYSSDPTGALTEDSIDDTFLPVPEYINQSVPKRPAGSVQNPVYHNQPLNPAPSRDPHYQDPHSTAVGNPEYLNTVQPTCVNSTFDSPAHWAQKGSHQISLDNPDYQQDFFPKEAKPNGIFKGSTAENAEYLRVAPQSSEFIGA
The target of assay [8] is Follistatin-related protein 3 (Homo sapiens) (UniProt O95633). Nature of the assay: FSTL3 binders on small-molecule microarrays, primary screen, biochemical, small-molecule microarray, 635 nm fluorescence (AID 1105).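 Also: score merges emission near 667 nm and signal to noise per printed spot across three slides.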 As to conditions: FSTL3 binding, higher = more signal.
Follistatin-related protein 3 (Homo sapiens), sequence (O95633 whole entry, looked up): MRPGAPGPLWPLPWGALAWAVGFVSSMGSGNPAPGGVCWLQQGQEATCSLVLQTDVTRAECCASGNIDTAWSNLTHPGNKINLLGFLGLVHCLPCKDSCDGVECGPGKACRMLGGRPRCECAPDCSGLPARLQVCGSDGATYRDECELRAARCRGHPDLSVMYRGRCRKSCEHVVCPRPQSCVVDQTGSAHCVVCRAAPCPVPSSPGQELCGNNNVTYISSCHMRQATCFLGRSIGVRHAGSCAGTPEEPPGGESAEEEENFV
The target of assay [9] is Dickkopf-related protein 1 (Homo sapiens) (UniProt O94907). Nature of the assay: DKK1 binders on small-molecule microarrays, primary screen, biochemical, small-molecule microarray, 635 nm fluorescence scan (AID 1106).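 Also: score merges emission near 667 nm with signal to noise over three replicate slides.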 As to conditions: DKK1 binding, higher = more signal.
Dickkopf-related protein 1 (Homo sapiens), sequence (O94907 whole entry, looked up): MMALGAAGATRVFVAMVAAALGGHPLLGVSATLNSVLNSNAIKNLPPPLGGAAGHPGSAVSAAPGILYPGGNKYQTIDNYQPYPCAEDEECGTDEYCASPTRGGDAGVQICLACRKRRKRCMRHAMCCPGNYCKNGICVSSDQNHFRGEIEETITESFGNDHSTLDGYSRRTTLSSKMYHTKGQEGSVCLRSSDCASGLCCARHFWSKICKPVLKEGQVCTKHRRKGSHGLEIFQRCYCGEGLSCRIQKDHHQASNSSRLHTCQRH
The test system of assay [10] is Inhibin beta A chain (activin A). Nature of the assay: INHBA (activin A) binders on microarrays, primary screen, biochemical, small-molecule microarray, 635 nm fluorescence scan (AID 1107).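 Also: mouse activin A protein probed at 4.33 µg/mL on printed slides; score merges bound-protein fluorescence near 667 nm with spot signal-to-noise.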 The following applies: small-molecule microarray binding, higher = more signal.
Assay [11] relates to Human papillomavirus type 1a protein E7 (residues 44-93). Nature of the assay: HPV1a E7 fragment binders on microarrays, primary screen, biochemical, small-molecule microarray, residues 44-93, 635 nm fluorescence (AID 1108).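 Also: E7 fragment applied at 1 µg/mL in TBST for 1 h at 4 C; score combines spot fluorescence with its signal to noise ratio.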 The following applies: small-molecule microarray binding, fluorescence 635 nm; higher = more signal.
A short description of assay [12]: modulators of HCV replicon luciferase signal, primary screen, HCV replication inhibitor project, Huh7 cells, luciferase reporter (AID 1109).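 Also: huh7 hepatoma cells harbouring a luciferase neomycin HCV replicon reporter; luciferase luminescence as measure of HCV replicon replication; test concentration not given here.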 The following applies: 48 h, higher = more signal.
The target of assay [13] is Left-right determination factor 2 (Homo sapiens) (UniProt O00292). Nature of the assay: LEFTY2 binders on small-molecule microarrays, primary screen, biochemical, small-molecule microarray, 635 nm fluorescence scan (AID 1110). The following applies: LEFTY2 binding, higher = more signal.
Left-right determination factor 2 (Homo sapiens), sequence (O00292 whole entry, looked up): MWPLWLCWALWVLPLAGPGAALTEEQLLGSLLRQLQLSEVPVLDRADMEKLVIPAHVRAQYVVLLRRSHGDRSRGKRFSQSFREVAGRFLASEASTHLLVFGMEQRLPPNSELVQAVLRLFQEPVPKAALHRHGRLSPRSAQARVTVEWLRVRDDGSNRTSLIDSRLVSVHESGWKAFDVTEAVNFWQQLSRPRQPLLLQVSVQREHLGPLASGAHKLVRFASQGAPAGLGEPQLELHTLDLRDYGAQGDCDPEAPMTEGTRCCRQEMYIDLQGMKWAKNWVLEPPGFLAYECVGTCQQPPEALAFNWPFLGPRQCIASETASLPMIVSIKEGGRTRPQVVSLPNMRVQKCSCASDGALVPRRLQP
For assay [14], the target named is Calmodulin-1 (Homo sapiens) (UniProt P0DP23). Nature of the assay: CALM1 binders on microarrays, EGTA buffer, profiling panel, biochemical, small-molecule microarray, Cy5-labelled CALM1 (AID 1111).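 Also: labelled calmodulin applied in Tris saline Tween buffer holding calcium plus EGTA and DTT.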 The following applies: Cy5-CALM1 binding fluorescence, higher = more signal.
The target is the same in assay [15]. Nature of the assay: calcium-bound CALM1 binders on microarrays, profiling panel, artefact control for SMM control-protein annotation, biochemical, small-molecule microarray, Cy5-labelled CALM1, plus calcium (AID 1112).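 Also: score merges spot fluorescence with signal to noise from triplicate slides.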 The following applies: Cy5-CALM1 binding fluorescence, higher = more signal.
The nature of assay [16]: small-molecule microarray binders of probe aWnt5a, primary screen, biochemical, biotinylated probe, 635/667 nm fluorescence (AID 1113).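 Also: score merges 667 nm fluorescence intensity with signal-to-noise per printed feature.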 As to conditions: higher = more signal.
Assay [17] can be described thus: small-molecule microarray binders of probe aShh, primary screen, biochemical, biotinylated probe, 635/667 nm fluorescence (AID 1114).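 Also: probe is biotin-labelled aShh protein from a stem cell growth factor screen; measures binding of labelled protein to compounds printed on the slide; score merges feature fluorescence at 667 nm with signal-to-noise.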 As to conditions: higher = more signal.
Assay [18] is described as follows: small-molecule microarray binders of probe aNog, primary screen, biochemical, biotinylated probe, 635/667 nm fluorescence (AID 1115).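 Also: probe is biotinylated aNog protein used at 0.15 µg/mL for 1 h at 4 C; z-score combines 667 nm fluorescence of each spot with its signal to noise.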 As to conditions: higher = more signal.
In assay [19] the target is Torsin-1A-interacting protein 1 (Homo sapiens) (UniProt Q5JTV8). Nature of the assay: LAP1 binders from COS7 cell lysate, primary screen, small-molecule microarray, 635/667 nm fluorescence (AID 1116). As to conditions: COS7-hLAP1 lysate binding, 635 nm fluorescence, higher = more signal.
Torsin-1A-interacting protein 1 (Homo sapiens), sequence (Q5JTV8 whole entry, looked up): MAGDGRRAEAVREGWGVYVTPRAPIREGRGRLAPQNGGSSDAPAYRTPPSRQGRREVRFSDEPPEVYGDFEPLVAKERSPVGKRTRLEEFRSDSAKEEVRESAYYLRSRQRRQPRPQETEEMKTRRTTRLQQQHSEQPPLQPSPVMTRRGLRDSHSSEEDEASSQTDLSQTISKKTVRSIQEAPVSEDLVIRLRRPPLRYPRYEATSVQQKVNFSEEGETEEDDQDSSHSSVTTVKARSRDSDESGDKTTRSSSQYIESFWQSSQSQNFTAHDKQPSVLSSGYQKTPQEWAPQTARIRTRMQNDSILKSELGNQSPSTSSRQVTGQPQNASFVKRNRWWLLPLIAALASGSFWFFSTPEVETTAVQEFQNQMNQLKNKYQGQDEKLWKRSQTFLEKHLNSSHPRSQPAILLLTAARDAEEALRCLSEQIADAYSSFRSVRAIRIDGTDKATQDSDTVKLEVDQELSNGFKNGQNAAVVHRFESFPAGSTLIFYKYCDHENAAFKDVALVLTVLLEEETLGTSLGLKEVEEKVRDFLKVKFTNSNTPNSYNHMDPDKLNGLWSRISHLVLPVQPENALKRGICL
For assay [20], the target named is Alpha-bungarotoxin (Bungarus multicinctus) (UniProt P60615). Nature of the assay: alpha-bungarotoxin binders on microarray, profiling panel, artefact control for SMM control protein annotation, biochemical, small-molecule microarray, Alexa647 label, 635/667 nm fluorescence (AID 1117). As to conditions: alpha-BTX-A647 binding fluorescence, higher = more signal.
Alpha-bungarotoxin (Bungarus multicinctus), sequence (P60615 whole entry, looked up): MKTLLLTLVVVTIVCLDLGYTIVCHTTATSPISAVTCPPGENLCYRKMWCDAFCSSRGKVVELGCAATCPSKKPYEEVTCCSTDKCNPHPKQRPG

Active and inactive are the calls of the source.

For the molecule `CC(C)Cc1ccc(CN2CC[C@@H](NC(=O)c3ccccc3)C2)cc1`, the composite z-score in assay [1] is 0.934; in assay [2] it was -0.357; in [3], 0.0383; in assay [5], -0.75; in assay [6] it was -1.11; in assay [7], -0.381. The composite z-score in [8] is -0.647; in assay [9], -0.0332; in assay [10], 0.631; in assay [11], -0.979; in assay [13], 0.0756; in assay [14] it was -0.816. The composite z-score was -0.524 in assay [15]; -0.159 in [16]; -0.345 in assay [17]; -0.367 in assay [18]; 0.367 in assay [19]; 1.01 in assay [20]. Also, the figures for the z-score in [4] and in assay [12] were 1.03 (inactive) and -4.02, respectively.
With `O=C1N(Cc2ccccc2)c2ccccc2C[C@@]12N=C(c1ccc(OCCCO)cc1)O[C@H]2c1ccccc1`, the composite z-score in [1] is -0.0351; in [2], 0.184; in assay [3], 0.923; in [5], 0.457; in assay [6], 0.977; in assay [7], 0.282. Besides, the composite z-score in assay [8] was 0.319; in assay [9], -0.648; in assay [10], 0.295; in assay [11] it was 1.34; in assay [13] it was -0.297; in assay [14], 0.333. For the same molecule, the composite z-score in assay [15] is -0.458; in [16], -0.103; in assay [17], 0.0948; in assay [18], 0.576; in assay [19], 0.176; in assay [20], 0.849. Besides, the z-score was -0.521 (inactive) in assay [4] and -3.11 in assay [12].
Take `COCCOC(=O)N1C(=O)[C@@]2(c3cc(C#CCCO)ccc31)[C@H](C(=O)N1CCN(c3ncccn3)CC1)[C@H]1C(=O)O[C@H](c3ccccc3)[C@H](c3ccccc3)N1[C@@H]2c1ccc(OCCO)cc1`: the composite z-score was 1.24 in [1]; -0.019 in assay [2]; 0.349 in assay [3]; 1.22 in [5]; 0.823 in assay [6]; 0.592 in assay [7]. Moreover, the composite z-score in assay [8] amounted to 1.38; in assay [9], 0.514; in assay [10] it was 0.356; in [11], 1.46; in assay [13], 0.6; in assay [14] it was 1.26. Further, the composite z-score in assay [15] stood at 0.0318; in assay [16], 0.0633; in assay [17] it was 0.0469; in [18], 0.234; in assay [19], 0.867; in assay [20] it was 1.95. The z-score was -1.1 (inactive) in assay [4] and -1.21 in assay [12].
With `C=CC[C@]12N=C(c3ccc(OCCCO)cc3)O[C@H]1c1ccccc1N(CCC)C2=O`, the composite z-score in [1] was found to be 1.18; in assay [2], 0.43; in assay [3], 0.693; in [5], 1.11; in assay [6], 1.25; in assay [7], 0.37. For the same molecule, the composite z-score is 1.11 in assay [8]; 0.277 in [9]; 1.3 in assay [10]; 0.685 in [11]; 0.546 in assay [13]; 0.117 in assay [14]. Moreover, the composite z-score in assay [15] is -0.267; in assay [16], 0.0344; in [17], 0.187; in assay [18] it was 0.993; in assay [19], 1.46; in [20], 0.666. The z-score in [4] is -0.391 (inactive); in assay [12], -1.99.
For the molecule `COc1ccc([Si](C)(C)[C@H]2[C@H](CC(=O)N3CCC[C@H]3CO)O[C@@]3(C(=O)N(Cc4cccc(N5CCCCC5=O)c4)c4ccccc43)[C@@H]2C)cc1`, the composite z-score in assay [1] is 1.01; in assay [2], -0.297; in assay [3] it was -0.441; in assay [5], 1.3; in assay [6] it was 1.21; in [7] it was 0.532. In addition, the composite z-score in assay [8] turned out to be 1.26; in assay [9], 0.823; in [10] it was 0.248; in assay [11], 1.3; in assay [13], 0.854; in [14], 0.733. In addition, the composite z-score was 0.222 in assay [15]; -0.101 in [16]; 0.396 in [17]; 0.381 in assay [18]; 1.06 in assay [19]; 1.22 in assay [20]. Further, the z-score in [4] was 1.06 (inactive); in assay [12] it was -2.54.
